# Screens: PubChem BioAssay, several laboratories
# VLA-4 inh: inhibition in a human VLA-4 binding assay; VLA-4 expressing cells, ligand binding flow cytometry; inhibition, % (about 7 µM as worked out from the volumes in the protocol); 0.2% of 330,000 active; AID 2557; in the data active = inhibition above about 50%
# AHR act: human AHR activation; activation, % at 5 µM; 2.5% of 320,000 active; AHR-responsive luciferase reporter cells, luminescence; in the data active = activation above about 47%;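 note: 0% = vehicle wells and 100% = reference agonist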
# ALR inh: blocks human ALR sulfhydryl oxidase activity. P55789. purified ALR, DTT oxidation, H2O2 HRP-luminol luminescence. inhibition, % (no concentration beside the values). 3.8% of 290,000 active. AID 485317;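 active = mean replicate inhibition above about 79%, with every replicate also reaching it, limit read from the data; inconclusive = only one of the two criteria met; inactive = mean below limit and not every replicate reaching it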
# Bfl-1 A1 inh: inhibitors of the anti-apoptotic protein A1, read as caspase activation | MEF A1-2A-BIM cells, Caspase-Glo 3/7 luminescence, 3 h; percent of clofoctol response, vehicle zero | caspase activation, % (no concentration beside the values) | 0.066% of 330,000 active | AID 2462;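 active = over half of replicate activation scores above 10%, or exactly half above 10 with the replicate mean above 10; inconclusive = replicate mean below 10 yet half the replicates above 10; inactive = over half of replicates below 10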
# Efflux pump mplx: blocks antifungal efflux pumps in multiplex yeast assay; inhibition, % at 10 µM; 0.44% of 330,000 active; S. cerevisiae Candida pump triplex, Nile Red efflux; AID 485275;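 active = plate passing quality check with inhibition over a set limit, or well fluorescence over plate mean plus 4 SD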;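 note: Nile Red retained in pooled yeast measured as flow cytometry median fluorescence; 0% = buffer negative control and 100% = Enniatin B positive control; higher means more Nile Red kept so more efflux inhibition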
# Mot1-301 SUMO: blocks SUMOylation pathway, rescuing yeast Mot1-301 growth | S. cerevisiae Mot1-301 growth rescue, ATP luminescence, 38.5C; percent above DMSO median, 100 means doubled | growth rescue, % at 18.8 µM | 1% of 320,000 active;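 active = every valid replicate shows activation above 250% relative to neutral control wells; inactive = the rest, any valid replicate at or below 250%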;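 note: OY570 slx delta 5 strain wells were the positive control but not used for scaling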
# Numbers without * were called inactive; ? = inconclusive; · = not tested or not shown; + = active, no number. A selection: hits, their analogues and other compounds. The true share with any hit is near 7.2%.
SMILES,VLA-4 inh,AHR act,ALR inh,Bfl-1 A1 inh,Efflux pump mplx,Mot1-301 SUMO
O=C(CC1NC(=O)NC1=O)Nc1ccc(Cl)cc1 (stereo not given),-67.6,1.3,2.5,-0.4,-0.1,-12.8
C=CCNc1nc(C(=O)OCC(=O)c2ccc(Cl)cc2)cs1,3.8,4.7,97.6*,-0.1,0.2,82.1
O=C(/C=C/c1ccco1)NC(=S)Nc1ccccc1N1CCCC1,4.8,65.1*,4.1,0.9,0.1,134.2
CC(C)N1CCN(Cc2cc3ccccc3[nH]2)CC1CCO (stereo not given),7.3,24.1,-2.3,0.8,0.0,23.2
Brc1cc2c(cc1-c1nc3ccccc3s1)OCO2,4.7,53.5*,·,-0.5,0.0,29.0
Cc1cc(C)c(C#N)c(Nc2ccccc2)n1,2.8,27.5,·,0.8,-0.1,3.6
O=C(NCCCN1CCOCC1)c1cc2c(s1)CSC2,1.6,0.0,99.2*,-0.2,0.1,6.1
COc1ccc(CNCCCSc2ncccn2)c(OC)c1,8.6,-3.8,·,-0.3,-0.2,4.1
COc1ccc2c3c([nH]c2c1)C(C)N(C(C)=O)CC3 (stereo not given),-2.6,6.0,96.8*,1.5,-0.3,-19.3
CCc1ccc2oc(-c3ccc(OC)cc3)cc(=Nc3cccc(C(=O)O)c3)c2c1,13.8,-12.2,35.1,-6.4,0.0,-17.6
COc1cc(/C=N/NC(=O)Cc2csc(N3CCOCC3)n2)cc(OC)c1O,13.7,6.4,98.9*,0.2,-0.1,-1.7
CCOC(=O)c1c(NC(=O)COc2ccc3ccc(=O)oc3c2)sc(C(=O)N(C)C)c1C,-9.1,5.8,-5.5,-0.2,0.9,-11.4
O=C(CCSCc1ccccc1F)NCc1ccc(F)cc1,-0.8,3.7,3.0,0.3,-0.2,13.7
CCC(C)NC(=O)C1c2ccccc2C(=O)N1Cc1ccccc1OC (stereo not given),13.4,-1.2,0.1,0.3,0.0,-14.6
N#Cc1ccccc1CN1C(=O)S/C(=C/c2cccn2-c2ccc(C(=O)O)cc2)C1=O,17.2,3.4,98.1*,0.4,0.1,-19.0
O=C(CSc1nncc(=O)[nH]1)Nc1cccc([N+](=O)[O-])c1,-18.9,5.2,99.7*,-0.8,-0.1,-4.3
Cc1ccc(-c2cc(C(=O)Nc3ccc4c(c3)OCCO4)c3ccccc3n2)cc1,3.3,2.0,-5.0,-0.3,0.1,-1.8
COc1ccc(NC2CCCN(Cc3cccc4cnccc34)C2)cc1OC (stereo not given),18.4,8.0,95.3*,0.3,0.1,14.9
CN1CCN(C(=O)CCN2C(=O)/C(=C\c3ccccc3F)SC2=S)CC1,11.6,-0.8,-12.0,0.9,0.0,-5.4
Cc1ccc(C(=O)Nc2cc([N+](=O)[O-])ccc2C)cc1,5.4,16.3,-1.2,0.0,-0.2,5.0
NC(=S)NNc1c(F)c(F)c(F)c(F)c1F,-3.1,1.0,97.5*,0.9,0.1,-0.3
CCCC(=O)c1c(C)c2ccccc2n1C,25.2,2.1,2.1,-0.4,0.3,-40.0
CC(=O)NCCCc1nc2ccccc2n1Cc1c(F)cccc1Cl,-12.2,-2.1,·,1.0,-0.1,18.1
O=C(CSc1nc(O)c(C(c2ccccc2)c2ccccc2)c(=O)[nH]1)N1CCOCC1,6.8,-1.3,90.7*,0.6,-0.1,78.8
COc1ccc(OC)c(C2C(C(C)=O)=C(O)C(=O)N2Cc2cccnc2)c1 (stereo not given),11.1,0.3,-13.9,5.2*,0.0,4.9
SMILES,VLA-4 inh,AHR act,ALR inh,Bfl-1 A1 inh,Efflux pump mplx,Mot1-301 SUMO
O=C(CSC1=NCCS1)Nc1cccc(F)c1,4.4,-1.1,98.8*,-0.4,0.1,-11.9
Cc1cc(NC(=O)Cn2nnc(-c3ccccc3NC(=O)c3ccccc3F)n2)no1,6.8,-2.4,·,0.4,-0.2,69.2
C/C(=N\NC(=O)C1COc2ccccc2O1)c1ccc(N2CCOCC2)cc1 (stereo not given),13.2,4.0,36.5,0.1,-0.1,14.3
CCOc1ccccc1/C=C/c1nc2ccccc2[nH]c1=O,4.5,·,-1.7,?,0.0,-23.4
COc1cccc(/C=N/NC(=O)c2ccc(COc3ccc(Cl)cc3Cl)o2)c1,33.5,53.1*,-8.6,0.0,0.1,321.8*
OCCCNC(=S)Nc1ccc(Oc2ccccc2)cc1,0.7,-4.5,·,-0.5,-0.4,-12.9
COCCNC(=O)C(=O)c1cc(C)n(-c2ccc([N+](=O)[O-])cc2)c1C,5.6,-1.8,97.4*,-0.2,-0.1,-13.0
CC(C)OC(=O)CSc1nc(Cc2ccccc2)nc2ccccc12,16.8,0.4,86.2*,0.6,0.0,·
CC(=O)Nc1nc2c(F)cccc2s1,12.0,46.0,-4.3,-1.0,0.1,3.5
CCCN(CCC)Cc1c(C(=O)N/N=C/c2cccs2)nnn1-c1nonc1N,-0.1,0.3,·,-0.1,0.3,-2.3
COc1ccc2cc(N=Cc3nc(-c4ccc(C)cc4)oc3O)cnc2c1,16.6,4.0,0.6,0.9,0.2,16.4
COc1ccc(-c2noc(CSc3nc(N)c(-c4ccccc4)c(=O)[nH]3)n2)cc1OC,-6.8,6.5,99.5*,0.0,0.1,·
CC(NC(=O)C(=O)N1CCOCC1)C(c1cccs1)N1CCN(c2ccccc2F)CC1 (stereo not given),7.5,-0.7,15.0,-0.6,0.1,-9.6
CC(=O)N1CCN(c2ccc(NCc3ccc(-c4cccc(Cl)c4)o3)cc2)CC1,-59.3,3.0,85.1*,0.6,0.1,42.7
C=CCOc1c(Cl)cc(CNc2ccc3[nH]c(=O)[nH]c3c2)cc1OC,9.5,12.7,98.0*,0.5,-0.1,-15.8
COc1cc2ccccc2cc1C(=O)Nc1nccs1,-3.2,56.9*,·,-2.2,-0.5,-0.4
Cc1cc(SCC(=O)c2cc3ccccc3o2)nc2ccccc12,-14.8,51.6*,6.2,-0.6,0.0,-2.0
O=C(c1cccn2c(=O)c3cc(Br)ccc3nc12)N1CCN(c2ccccn2)CC1,-17.9,74.3*,·,-0.3,0.0,10.4
CCN(CC)c1ccc(CNc2nc3ccccc3n2CCN2CCCCC2)cc1,0.6,1.1,98.5*,-0.3,-0.1,44.7
CCN(CC)/C(Sc1ccccc1)=C(\C(Cl)=C(Cl)Cl)[N+](=O)[O-],-7.8,1.4,?,-0.5,-0.1,-5.2
O=S(=O)(NCC1CCC(NS(=O)(=O)c2c(F)cccc2F)CC1)c1ccc2c(c1)OCCO2 (stereo not given),3.7,19.8,4.7,-0.1,-0.2,-17.8
CC(=O)Nc1ccc(S(=O)(=O)Nc2nnc(C(C)C)s2)cc1,13.3,2.2,4.1,0.0,-0.1,-3.5
O=C(Cn1c(=O)oc2ccccc21)NCCc1ccccc1Cl,14.5,-0.7,0.4,0.2,0.4,4.3
COc1cc(C(=O)Nc2sc3c(c2C#N)CCN(C(C)=O)C3)cc(OC)c1OC,18.0,1.9,-193.1,0.0,-0.1,6.0
CCC(C)Nc1nc2c(c(=O)[nH]c(=O)n2C)n1CCCc1ccccc1 (stereo not given),15.3,-0.4,82.3*,-0.9,-0.1,-3.7
Cc1ccc([N+](=O)[O-])cc1-c1[nH]c(-c2ccc(O)c(O)c2)nc1-c1ccccc1,5.0,6.3,96.7*,-0.1,0.1,0.5
O=C(CN1CCN(c2ccccc2O)CC1)Nc1ccc2c(c1)OCCCO2,8.5,5.9,99.6*,0.7,0.2,3.2
CC(C)CN1C(=O)C(=O)N(CC(=O)N(C)CC(=O)Nc2ccc(Cl)c(C(F)(F)F)c2)C1=O,2.7,-0.8,·,-0.7,0.4,4.1
